Compound activity as filed in PubChem.
The full list was thinned out, with hits kept by preference.
CD40 NFkB inh – inhibitors of CD40-induced NF-kB signaling, primary screen, BL2 cells, luciferase reporter, single point; CD40L-induced, 4 h; inhibition, % at 10 µM; 83,000 compounds, 0.94% hits; AID 1053188, 2014;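 active = mean inhibition of at least 50% with a set share of replicates also reaching that level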;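 also: 0% = neutral control wells and 100% = IKK inhibitor VII at 50 µM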
* marks the source's active call; other numbers are inactive results; [ ] = remark or other dose.

SMILES	CD40 NFkB inh
O=C(Nn1cnnc1)c1cc2c(s1)CCCC2	-1
CCC(=O)N(C)C[C@@H]1[C@H](c2ccc(C3=CCCC3)cc2)[C@H](CO)N1C(=O)CC	2
N#C[C@@H]1[C@@H](c2ccc(C#Cc3ccc(F)cc3)cc2)[C@H](CO)N1C(=O)C1CCC1	1[25 µM]
O=C(Nc1ccccc1)N1CC(=O)N2[C@@H](CO)[C@@H](c3ccc(C#CC4CCCC4)cc3)[C@@H]2C1	4
Cc1ccc(-c2ccc(C3[C@@H]4CN(C(=O)Nc5ccc(C(F)(F)F)cc5)C[C@H]3N4)cc2)cc1 (stereo partly drawn)	25[25 µM]
COCC(=O)N1[C@@H](C#N)[C@@H](c2ccc(C#Cc3ccccc3F)cc2)[C@@H]1CO	-14[25 µM]
O=[N+]([O-])c1cccc(/C=C/c2ccccn2)c1	-58
Nc1c(C(=O)N2CCOCC2)sc2nc3c(cc12)CCC3	-51
CC(=O)OC1CCC2(C)C(CCC3C4CC=C(C(C)=O)C4(C)OC(=O)CC32)C1 (stereo not drawn)	98*
CN1C(=O)CSc2ccc(NC(=O)N3CCc4ccccc43)cc21	-118
c1ccc(-c2nc(NCc3ccco3)c3ccccc3n2)nc1	53*
CCC(=O)N1[C@H](CN(C)C(C)=O)[C@@H](c2ccc(-c3cccnc3)cc2)[C@@H]1CO	-39
CCc1cc2c(=O)c(-c3ccc4c(c3)OCCO4)coc2c(CN2CCCCC2C)c1O (stereo not drawn)	32*
C(=C\c1ccc(C2[C@H]3CNC[C@@H]2N3CC2CCOCC2)cc1)/c1ccccc1 (stereo partly drawn)	-10[25 µM]
N#C[C@@H]1N[C@H](CO)[C@@H]1c1ccc(C#Cc2ccccc2F)cc1	-43[25 µM]
Cc1cc(C)nc(Sc2ncnc(N)c2[N+](=O)[O-])n1	82*
O=C(/C=C/Sc1ccccc1)c1ccccc1	-26
COc1cc2c(cc1OC)C(=O)N(C)CC2	-3
COc1ccc([C@@H]2C/C=C\C[C@@H](c3cccc(Cl)c3)NC(=O)[C@@H](c3ccccc3)CC(=O)N2)c(OC)c1	6[25 µM]
CN(C)S(=O)(=O)c1cccc(-c2cn3ccccc3n2)c1	-28
C[C@H](CO)N1C[C@H](C)[C@@H](CN(C)S(=O)(=O)c2ccccc2)Oc2ccc(NC(=O)Nc3ccccc3)cc2C1=O	1
CCCNC(=O)N1C[C@H]2[C@@H](c3ccccc31)[C@@H](CO)N2Cc1ccc2c(c1)OCO2	-2[25 µM]
N#C[C@@H]1[C@H](c2ccc(C#Cc3ccc(F)cc3)cc2)[C@@H](CO)N1C(=O)C1CC1	72*
O=C(Nc1ccc2c(c1)[C@@H]1C[C@H](CC(=O)N3CCc4ccccc4C3)O[C@H](CO)[C@@H]1O2)C1CCOCC1	-6[25 µM]
Cc1cc(C(=O)COC(=O)c2ccc3c(c2)OCO3)c(C)n1Cc1cccs1	-50
SMILES	CD40 NFkB inh
CNS(=O)(=O)c1cccc(C(=O)OCC(=O)c2ccc3c(c2)OCCO3)c1	25
CO[C@H]1CN(C)C(=O)c2cc(NS(=O)(=O)c3ccc(Cl)cc3)ccc2OC[C@H](C)N(C(=O)NC(C)C)C[C@@H]1C	4[25 µM]
Cc1noc(C)c1NC(=O)N(C)C[C@@H]1OCCCC[C@@H](C)Oc2ccc(NC(=O)Nc3ccc(C(F)(F)F)cc3)cc2C(=O)N([C@H](C)CO)C[C@H]1C	60*[25 µM]
Cc1cccc2sc(N(CCN3CCOCC3)C(=O)CCS(=O)(=O)c3ccccc3)nc12	1
CCCN(C)C[C@H]1Oc2cc(/C=C/c3ccccc3)ccc2S(=O)(=O)N([C@@H](C)CO)C[C@H]1C	-19[25 µM]
C[C@H]1CN([C@@H](C)CO)C(=O)c2cc(NC(=O)CCN3CCOCC3)ccc2O[C@@H]1CN(C)Cc1ccc(C(F)(F)F)cc1	8[25 µM]
NC1=NC2(CCCCC2)n2c(nc3ccccc32)N1	-9
C[C@@H]1CN(C)C(=O)c2cccc(N)c2O[C@@H]1CN(C)S(C)(=O)=O	-7
COCC#Cc1ccc([C@H]2[C@@H](CO)N3C(=O)CN(C(=O)C4CCCC4)C[C@H]23)cc1	-4
O=C(C(=Cc1ccccc1)CN1CCCCC1)c1ccccc1	73*
CN(C)C(=O)[C@H]1[C@H](CO)[C@H]2Cn3c(cccc3=O)[C@H]2N1C(=O)C1CCCC1	5
CCN(CC)S(=O)(=O)c1cccc(C(=O)N/N=C2\CC(=O)CC(C)(C)C2)c1	8
O=C(C1CCC1)N1CC[C@@H]2[C@@H](CO)Nc3ccc(C#Cc4ccc(F)cc4)cc3[C@@H]21	11[25 µM]
CN(CC(=O)Nc1ccccc1Br)C(=O)CNC(=O)c1ccc2c(c1)OCO2	-4
O=C(C[C@@H]1C[C@H]2c3cc(NC(=O)Cc4ccncc4)ccc3O[C@H]2[C@H](CO)O1)NCCN1CCCCC1	-2[25 µM]
COc1ccc(CC2C(=O)NC(C)C(=O)N(C)C3Cc4ccc(cc4)Oc4cc(ccc4O)CC(C(=O)NC(C)C(=O)NC(C)C(=O)N2C)N(C)C3=O)cc1 (stereo not drawn)	67*
CC(=O)Cn1ncc(Br)c(Br)c1=O	99*
COc1ccc(-c2ccc([C@@H]3[C@@H](C#N)N(C(=O)NC4CCCC4)[C@H]3CO)cc2)cc1	4
CC(=O)Nc1ccc2c(c1)Cc1cc(N3C(=O)C=CC3=O)ccc1-2	97*
COc1ccc(CN(C)C[C@@H]2Oc3c(NC(=O)c4cnccn4)cccc3C(=O)N([C@H](C)CO)C[C@H]2C)cc1	-14[25 µM]
Cn1cc(/C=C/C(=O)c2ccccc2)c2ccccc21	33*
C[C@@H]1CN([C@H](C)CO)C(=O)c2c(c3ccccc3n2C)-c2ccccc2CO[C@H]1CN(C)C(=O)Nc1cccc(C(F)(F)F)c1	38[25 µM]
Cc1noc(/C=C/c2ccccn2)c1[N+](=O)[O-]	42*
O=C(c1cccnc1)N1C[C@@H]2[C@H](c3ccccc31)[C@@H](CO)N2C(=O)C1CCCCC1	-1
CN(C)CC(=O)N1[C@@H]2c3ccc(-c4cccnc4)c(=O)n3C[C@H]1[C@H](CO)[C@H]2C(=O)NC1CCCC1	1[25 µM]
SMILES	CD40 NFkB inh
Nc1ncnc2nc(-c3ccc(N4CCOCC4)nc3)cc(-c3cccc(Br)c3)c12	-20[25 µM]
Cc1ccc2ncccc2c1[N+](=O)[O-]	6
O=c1[nH]c(CSc2ccccn2)nc2ccccc12	-21
c1ccc(-c2noc(C3CCC3)n2)nc1	2
CC(C)NC(=O)N(C)C[C@@H]1Oc2ncccc2C(=O)N(C)C[C@@H]1C	-13
Cc1nc(N2CCN(C(=O)c3ccco3)CC2)c(C#N)c2c1CCCC2	-7
Fc1ccc(-c2ccc(C3[C@@H]4CN(Cc5cccc(F)c5)C[C@H]3N4)cc2)cc1 (stereo partly drawn)	-4[25 µM]
CCOC(=O)c1c(SCCN2CCCC2)n(-c2ccccc2)c(=S)n(-c2ccccc2)c1=O	51*
Nc1c(C(=O)N2CCCC2)sc2nc3c(cc12)CCCCCC3	-97
CC(C)c1cn(CC[C@H]2CC[C@H](NS(=O)(=O)c3ccc(F)cc3)[C@@H](CO)O2)nn1	2[25 µM]
COc1ccc(C(=O)Nc2ccc(N3CCOCC3)cc2)cc1S(=O)(=O)N1CCCC1	-9
CCN(CC)c1ccc2nc3ccc(N)cc3[n+](-c3ccccc3)c2c1	88*
N#C[C@H]1[C@H](c2ccc(C#Cc3ccc(F)cc3)cc2)[C@H](CO)N1C(=O)C1CC1	-26
